Where “and” joins values, the source holds several entries; their conditions need not be identical. Identical values can stand only once. Inconclusive results are not listed. Calls of active or inactive are those of the source. The call rests on the fitted dose curve; in most records, active means well fitted inhibition curve with a large enough effect; inconclusive means small, poorly fitted or top-dose-only effect; inactive means flat fitted curve, though single readings scatter.
Legend:
[1] = test system: KB-3-1; assay: Cytotoxic Profiling of Annotated Libraries Using Quantitative High-Throughput Screening (AID 1296008); conditions: Five cell lines viability, CellTiter-Glo ATP luminescence, 48-72 h; max response: hits give low values
In short: (§1)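 Cytotoxicity was measured as CellTiter-Glo ATP luminescence, read after 10 min at room temperature. Compound treatment of the cells lasted 48 or 72 hr at 37 degrees Celsius in a qHTS format.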

[2] = test system: NIH3T3; assay: as above; conditions: Five cell lines viability, CellTiter-Glo ATP luminescence, 48-72 h; max response: hits give low values
In short: as §1

[3] = test system: MCC-13; assay: qHTS assay to identify novel small-molecules to repurpose for Merkel cell carcinoma treatment (AID 1296009); conditions: MCC and control cell lines, CellTiter-Glo viability, 72 h; series mostly up to 46 µM
In short: (§2)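 After compound transfer in DMSO, plates were kept 72 hr at 37 degree celsius. Luminescent ATP signal from CellTiter-Glo served as viability measure, normalized against DMSO and no-cell controls.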

[4] = test system: MCC-26; assay: as above; conditions: MCC and control cell lines, CellTiter-Glo viability, 72 h; series mostly up to 46 µM
In short: as §2

[5] = test system: MKL-2; assay: as above; conditions: MCC and control cell lines, CellTiter-Glo viability, 72 h; series mostly up to 46 µM
In short: as §2

[6] = test system: UISO; assay: as above; conditions: MCC and control cell lines, CellTiter-Glo viability, 72 h; series mostly up to 46 µM
In short: as §2

[7] = test system: MKL-1; assay: as above; conditions: MCC and control cell lines, CellTiter-Glo viability, 72 h; series mostly up to 46 µM
In short: as §2

[8] = test system: NIH3T3; assay: as above; conditions: MCC and control cell lines, CellTiter-Glo viability, 72 h; at 44.8 µM (top of the series) unless noted
In short: as §2

[9] = test system: HACAT; assay: as above; conditions: MCC and control cell lines, CellTiter-Glo viability, 72 h; at 44.8 µM (top of the series) unless noted
In short: as §2
Further: nearly all actives have a fitted effect of over 60% in size.
On the % scale 0 is the no-effect control and ±100 the full control effect; potency means the concentration at half of the fitted maximal effect.

CC(C)C[C@H](NC(=O)[C@@H](NC(=O)c1cccc(-c2ccccc2)n1)[C@@H](C)O)B(O)O
active: Potency [1] 187 nM and 184 nM | Potency [2] 118 nM and 116 nM | Potency [3] 0.264 µM | Potency [4] 0.148 µM | Potency [5] 0.0418 µM

O=C1CSC(=O)N1C(CCc1ccncc1)COc1ccc(-c2cccc([N+](=O)[O-])c2)cc1 (centres undefined)
inactive: max response [1] -6.99% | max response [2] -3.92% | Potency [3]
active: Potency [5] 18.7 µM | Potency [6] 13.2 µM

CC(C=CC1=C(C)CCCC1(C)C)=CC=CC(C)=CC(=O)Nc1ccc(O)cc1
active: Potency [1] 38.2 µM | Potency [2] 48.1 µM | Potency [5] 30.3 µM
inactive: Potency [3] | Potency [4]

O=C(C=CC#Cc1cccc(NS(=O)(=O)c2ccccc2)c1)NO
active: Potency [1] 5.26 µM | Potency [2] 10.5 µM | Potency [3] 14.8 µM | Potency [7] 3.72 µM | Potency [5] 1.32 µM | Potency [6] 16.6 µM

CN[C@@H]1C[C@H]2O[C@@](C)([C@H]1OC)n1c3ccccc3c3c4c(c5c6ccccc6n2c5c31)C(=O)N[C@H]4O
active: Potency [1] 2.64 µM | Potency [2] 0.166 µM | Potency [3] 0.332 µM | Potency [4] 1.66 µM | Potency [7] 5.26 µM | Potency [6] 1.87 µM

C[C@H](CCC(=O)O)[C@H]1CCC2C3C[C@H](O)[C@@H]4C[C@H](O)CC[C@]4(C)C3CC[C@@]21C (some centres undefined)
inactive: max response [1] 6.35% | outcome [2] | Potency [3] | Potency [7] | Potency [5] | outcome [8] | Potency [6]

C=C(C)[C@@H]1CC[C@]2(C(=O)O)CC[C@]3(C)[C@H](CC[C@@H]4[C@@]5(C)CC[C@H](O)C(C)(C)[C@@H]5CC[C@]43C)[C@@H]12
inactive: max response [1] -12.2% | max response [2] 0.0342% | Potency [3] | Potency [7] | Potency [5] | Potency [6]

Cc1onc(-c2ccccc2)c1C(=O)N[C@@H]1C(=O)N2[C@@H](C(=O)O)C(C)(C)S[C@@H]12
inactive: max response [1] 3.95% | max response [2] -2.28% | Potency [3] | Potency [4] | Potency [7] | Potency [6]

C[C@H]1COc2c(N3CCN(C)CC3)c(F)cc3c(=O)c(C(=O)O)cn1c23
inactive: max response [1] 6.8% | outcome [2] | Potency [3] | Potency [7] | Potency [5] | outcome [8] | Potency [6]

COc1cc(C(C)C)c(Oc2cnc(NC(CO)CO)nc2N)cc1I
inactive: max response [1] -2.87% | max response [2] 1.73% | Potency [3] | Potency [4] | Potency [7] | Potency [5] | Potency [6]

CC(C)(O)Cn1c(NC(=O)c2ccc(-c3cn[nH]c3)s2)nc2cc(CN3CCOCC3)ccc21
active: Potency [1] 1.05 µM | Potency [2] 2.35 µM | Potency [3] 2.96 µM | Potency [7] 1.18 µM | Potency [5] 14.8 µM | Potency [6] 1.87 µM

CN(C)CCN1C(=O)c2cccc3cc(N)cc(c23)C1=O
active: Potency [1] 16.6 µM | Potency [2] 3.32 µM | Potency [7] 14.8 µM | Potency [5] 18.7 µM | Potency [6] 7.43 µM
inactive: Potency [4]

Cc1cnc(NC(=O)Nc2cc(Br)c(C)cc2OC[C@@H]2CNCCO2)cn1
active: Potency [2] 4.18 µM
inactive: max response [1] -6.69% | Potency [3] | Potency [4] | Potency [5]

COc1ccc2c(c1OC)C(=O)OC2[C@H]1c2c(cc3c(c2OC)OCO3)CCN1C (some centres undefined)
inactive: Potency [5]
active: Potency [1] 0.118 µM | Potency [2] 1.05 µM | Potency [3] 2.96 µM | Potency [6] 0.469 µM

COc1cc(N2CCC(C(N)=O)CC2)ccc1Nc1nc(N)c(Cl)c(Nc2ccccc2S(=O)(=O)C(C)C)n1
inactive: max response [1] 2.09% | Potency [3]
active: Potency [2] 3.72 µM | Potency [6] 5.9 µM

CC(Cc1ccc(O)c(O)c1)(NN)C(=O)O (centres undefined)
inactive: max response [1] -1.08% | max response [2] -2.89% | Potency [3] | Potency [7] | Potency [6]

COc1cccc2c1C(=O)c1c(O)c3c(c(O)c1C2=O)C[C@@](O)(C(=O)CO)C[C@@H]3O[C@H]1C[C@H](N)[C@@H](O)[C@H](C)O1
active: Potency [1] 0.743 µM | Potency [2] 0.235 µM | Potency [3] 5.9 µM | Potency [7] 0.166 µM

CC(=O)OC[C@@H]1O[C@@H](n2ccc(=O)[nH]c2=O)[C@H](OC(C)=O)[C@H]1OC(C)=O
inactive: max response [1] -0.144% | max response [2] -12.5% | Potency [3] | Potency [7] | Potency [6]

COc1ccc(C(C)=O)c(O)c1
inactive: max response [1] 4.34% | max response [2] 2.86% | Potency [3] | Potency [7] | Potency [5] | Potency [6]

COc1cc2c(cc1O)CCC1C2CC[C@@]2(C)C1CC[C@@H]2O (some centres undefined)
inactive: Potency [4]
active: Potency [1] 3.32 µM | Potency [2] 4.18 µM

CCCCC(=O)O[C@]1(C(=O)CO)[C@@H](C)C[C@H]2[C@@H]3CCC4=CC(=O)C=C[C@]4(C)[C@@]3(F)[C@@H](O)C[C@@]21C
inactive: outcome [1] | max response [2] -1.65% | Potency [3] | Potency [7] | Potency [5] | Potency [6]

CCOC(=O)[C@@H](N)Cc1ccc(-c2cc(O[C@H](c3ccc(Cl)cc3-n3ccc(C)n3)C(F)(F)F)nc(N)n2)cc1
inactive: outcome [9]

COc1cc2c(Nc3ccc(Cl)c(Cl)c3F)ncnc2cc1OCC1C[C@@H]2CN(C)C[C@H]2C1
active: Potency [1] 5.9 µM | Potency [7] 7.43 µM | Potency [6] 4.18 µM
